# Screens: PubChem BioAssay, several laboratories
# Insulin prom up: MIN6 insulin promoter up-regulation | MIN6 insulin promoter-GFP reporter, high-content imaging; active compounds read high | z-score at 5 µM | 190,000 compounds, 0.3% hits;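 active means z-score above 3 at 5 µM with at least 500 cells counted in the well; inconclusive means wells under 500 cells, flagged as cytotoxic or low count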
# ROMK primary: human ROMK K+ channel modulation, primary screen. P48048. 130,000 compounds, 2% hits. B-score at 10 µM. Tet-inducible ROMK, thallium flux fluorescence; actives lie on both sides;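 active means signal ratio slope over the read window, or its plate-corrected B-score, at least 3 SD from the plate mean, either direction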;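 further: B-score of the F/F0 ratio slope over 7 to 12 s after thallium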
# Target sequence (P48048 whole entry, looked up): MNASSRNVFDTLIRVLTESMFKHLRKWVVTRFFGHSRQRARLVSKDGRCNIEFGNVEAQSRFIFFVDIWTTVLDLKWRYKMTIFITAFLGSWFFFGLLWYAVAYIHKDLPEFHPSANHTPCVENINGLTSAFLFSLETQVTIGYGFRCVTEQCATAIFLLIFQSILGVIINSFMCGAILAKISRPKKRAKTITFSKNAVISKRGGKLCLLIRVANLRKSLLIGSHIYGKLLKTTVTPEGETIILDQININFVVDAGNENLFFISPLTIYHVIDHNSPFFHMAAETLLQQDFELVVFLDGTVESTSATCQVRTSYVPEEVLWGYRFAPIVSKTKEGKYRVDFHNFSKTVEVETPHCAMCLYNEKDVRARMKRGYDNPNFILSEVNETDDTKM
# Insulin prom inh: TRM-6 insulin promoter activity inhibition; AID 1273; 130,000 compounds, 0.9% hits; inhibition, % at 2 µM; TRM-6 cells (human fetal islet line), insulin promoter-eGFP reporter, imaging; reporter expression induced with tamoxifen;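 active means inhibition above the mean plus 3 SD, with well images judged a real hit on visual review, cut at about 60% in these data, passing the limit was not always enough; inconclusive means inhibition over the cutoff but images rejected on review; inactive means inhibition not above the cutoff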
# TbHK1 inh: blocks Trypanosoma brucei hexokinase 1 activity | recombinant TbHK1, G6PDH-coupled NADH A340 | inhibition, % at 10 µM | 220,000 compounds, 0.11% hits | AID 1430;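 active means inhibition of 50% or more in the single-dose primary screen; inactive means inhibition below 50%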
# HSV replic up: increases HSV replication in cells; maximum fold increase; HSV replication augmentation in cells, fold increase; 220,000 compounds, 0.005% hits; in the data active means maximum fold increase above about 1.5; inconclusive means no clear call, values can overlap the other calls; tested in PC3 cells
# Hits are given with their value; n = inactive; u = inconclusive; x = no result shown. The full list was thinned out, with hits kept by preference.
SMILES,Insulin prom up,ROMK primary,Insulin prom inh,TbHK1 inh,HSV replic up
Fc1ccccc1CSc1nnc(-c2ccccc2)o1,n,n,n,n,n
COc1cccc2c1OC1(C)CC2/C(=C(\C)O)C(=O)N1 (stereo not given),n,x,91,n,n
Cc1cnc(Sc2ncccc2[N+](=O)[O-])nc1,x,x,n,n,u
CCOC(=O)c1[nH]c2cc(OC)c(OC)cc2c1NC(=O)CN1CCN(c2ccc(OC)cc2)C(C)C1 (stereo not given),n,x,67,n,n
COc1ccc(CNC(=O)/C=C/c2ccco2)cc1OC,x,n,71,n,n
CC(C)CC(c1nnnn1CCc1ccccc1)N1CCC(C(N)=O)CC1 (stereo not given),x,n,100.0,n,n
O=S1(=O)CCN(C(CCO)c2cccc(C(F)(F)F)c2)CC1 (stereo not given),n,n,n,n,n
O=C(CCn1c(=O)[nH]c2ccsc2c1=O)Nc1ccc(F)c(F)c1,n,x,n,n,n
COc1cc(/C=N/N=C(N)N)ccc1OCc1ccc(Cl)cc1,n,n,x,n,n
Cc1cc(C(=O)c2cnc(/N=C/N(C)C)s2)c(F)cc1Cl,n,n,n,n,n
C/C(=N\NC(=O)c1c(Cl)c(C)nn1C)c1cccc(NC(=O)COc2ccccc2)c1,n,4.11,x,n,u
O=C(Cc1cccc2ccccc12)Nc1ccc(N2CCOCC2)cc1,n,n,x,n,n
COc1ccc(OC)c(CC(NC(C)=O)C(=O)NC2CCN(c3c(Cc4ccccc4)c(C)nc4ncnn34)CC2)c1 (stereo not given),n,n,n,n,n
CCN(CC)CCNC(CC(=O)Nc1ccc(Cl)cc1Cl)C(=O)O (stereo not given),x,n,94,n,n
CCOC(=O)c1c(NC(=O)c2c(C(=O)O)cccc2[N+](=O)[O-])sc(C)c1C,n,n,x,n,n
CC(C)C(=O)c1cc2c(cc1NC(=O)c1cccs1)OCCO2,x,x,71.4,n,n
CC(C)c1cc(C(F)(F)F)n2nc(C(=O)Nc3ccc(-n4cnnn4)cc3)cc2n1,n,x,x,n,n
COc1cc2c(cc1NC(=O)CN1CCN(S(=O)(=O)c3ccccc3F)CC1)oc1ccccc12,3.6,n,n,n,n
Cc1cccc(N2CCN(C(=O)/C=C/c3cccs3)CC2)c1C,n,n,n,n,x
CN(C)c1ccc(/C=C2\SC(=O)N(CCc3nnc(N)s3)C2=O)cc1,3.27,x,x,n,u
CN1CCN(Cc2nc(N)nc(Nc3ccc4c(c3)OCCO4)n2)CC1,4.7,n,x,n,n
Nc1nc(CN2CCN(c3ccccc3F)CC2)nc(Nc2ccc3c(c2)OCCO3)n1,n,x,n,n,n
COc1ccc(N2C(=O)C(F)(F)C2c2ccc(C)cc2)cc1OC (stereo not given),n,n,n,n,n
Cc1cccc2sc(NNC(=O)c3ccc(S(=O)(=O)N4CCc5ccccc5C4)cc3)nc12,n,n,70.7,n,x
C=CS(=O)(=O)c1sc(Cl)c(N2CCOCC2)c1[N+](=O)[O-],n,-8.6,x,n,n
SMILES,Insulin prom up,ROMK primary,Insulin prom inh,TbHK1 inh,HSV replic up
CSc1nc2ccccc2n1C(=O)Oc1ccccc1,n,x,87,n,n
Cc1ccc(NC(=S)Nc2ccc(C(C)C)cc2)cc1S(=O)(=O)N1CCCCCC1,n,n,n,n,n
Cc1nn(-c2ccccc2)c(=S)c2ccccc12,n,x,n,n,n
Cc1ccc(NCCC#N)cc1C,n,x,n,n,n
CCCCCCc1cc2cc(-c3nnc(-c4ccccc4O)o3)c(=O)oc2cc1O,7.49,x,n,n,x
COc1ccc(C(=O)N2CCN(C(C)=O)CC2)cc1S(=O)(=O)N1CCOCC1,n,n,n,n,n
N#C/C(=C/c1ccc(Sc2nc3ccccc3[nH]2)o1)c1cccc(F)c1,n,n,72.2,n,n
COC(=O)c1c(C)[nH]c(C(=O)CC#N)c1C,n,n,n,n,u
CCCc1cc(=O)c2ccc(OC/C(C)=N/O)cc2o1,n,n,x,n,n
c1ccc(-n2ncc3c(N4CCN(c5ccccn5)CC4)nc(N4CCCCCC4)nc32)cc1,4.11,n,x,n,n
COc1ccc(S(=O)(=O)Nc2cccc(NC(C)=O)c2)cc1,n,n,n,n,n
O=C(NCCCN1CCOCC1)C(=O)N/N=C/c1cccc2ccccc12,n,n,x,n,n
COc1ccc(C(=O)NN(C)c2nc(-c3ccccc3)nnc2C(F)(F)F)cc1,n,n,x,n,x
COc1ccc(-c2nnn(CCc3nn[nH]n3)n2)cc1,x,x,75,n,n
CC(C)C1Cc2c(C#N)c(N)sc(=S)c2CO1 (stereo not given),n,n,n,n,n
C=CCn1c(SCC(=O)NC2CC2)nc2sc(CC)cc2c1=O,n,n,x,n,n
CCSc1nc2ccccc2n1C(=O)c1ccc(S(=O)(=O)N2CCCCCC2)cc1,n,x,x,n,n
CCCCn1c(N(CCOC(C)=O)C(C)=O)nc2ccccc21,x,n,89,n,n
CN(C)c1ccc(C(=S)N2CCCCCC2)cc1,n,n,n,n,n
Cc1nn(C)c(Cl)c1CN1CCC(CO)(CC2CCCCO2)CC1 (stereo not given),n,n,n,n,n
NC(=O)C1CCN(C(=O)CSc2ccsc2[N+](=O)[O-])CC1,x,n,x,n,n
CCC(C(=O)Nc1cc(C)on1)c1ccccc1 (stereo not given),n,n,70,n,n
CC1CN(Cc2nc3c(c(=O)n(C)c(=O)n3C)n2CCc2ccccc2)CC(C)O1 (stereo not given),x,n,76,n,n
Cc1ccnc(NS(=O)(=O)c2ccc(NC(=O)c3ccc(N4C(=O)CCC4=O)cc3)cc2)n1,n,n,n,n,n
CN(Cc1ccccc1)C(=O)N1CCOCC1,n,x,x,n,n
SMILES,Insulin prom up,ROMK primary,Insulin prom inh,TbHK1 inh,HSV replic up
CCCn1c(SCC(=O)NC23CC4CC(CC(C4)C2)C3)n[nH]c1=O,n,x,n,n,n
CCOC(=O)N1CCN(CC(=O)Nc2c(C(=O)OC)[nH]c3cccc(Cl)c23)CC1,n,n,x,n,n
CCN(CC)C(=O)Nc1ccc(C(=O)OC)cc1,x,n,83,n,n
CC(C)C(=O)c1cc2c(cc1NC(=O)c1ccccc1)OCCO2,x,x,88.6,n,n
CN(C)c1ccc(N/C(N)=N/c2nc(C(F)(F)F)cc(C(F)(F)F)n2)cc1,n,n,x,n,n
O=C(COc1ccccc1/C=C1\SC(=O)NC1=O)Nc1ccccc1,n,-3.2,82,n,n
Cc1ccc(C(=O)C2=C(O)C(=O)N(c3ncccn3)C2c2ccc(Cl)cc2)o1 (stereo not given),x,n,80,n,n
Cc1nn(C)c(C)c1NC(=O)c1ccnn1C,n,x,72.2,n,n
Cc1ccc(-n2c(=O)cc(N3CC(C)CC(C)C3)[nH]c2=O)cc1 (stereo not given),n,x,72.7,n,n
O=C(N/C(=C\c1cccs1)C(=O)N1CCOCC1)c1cccs1,n,n,78,n,n
Cn1c(SCC(=O)O)nnc1C1CCCCC1,n,x,83,n,n
Cc1ccnc(NS(=O)(=O)c2ccc(NC(=O)c3ccc4c(c3)OCCO4)cc2)n1,n,n,x,n,n
Cc1ccc2c(c1)N=C(c1ccccc1)CC(C(Cl)Cl)=N2,n,x,x,n,n
